Inconclusive results are not listed. Activity calls are given as the source filed them. Calls follow the shape of the dose curve; as a rule, active = well fitted cell-killing curve with a large enough effect in the repeat runs; inconclusive = weak or mixed curves; inactive = flat fitted curve, though single readings scatter.
Assay: qHTS assay to identify small molecule antagonists of the TGF-beta/Smad signaling pathway - cell viability counter screen (AID 1346824); also: nearly all actives have a fitted effect of over 50% in size
Settings: SBE-bla HEK293T viability, CellTiter-Glo luminescence; series mostly up to 76.8 µM; viability change, negative = cytotoxic: at the top concentration
Source text: U.S. Tox21 Program National Center for Advancing Translational Sciences [NCATS] NIH Chemical Genomics Center [NCGC] U.S. Environmental Protection Agency [EPA] National Institutes of Environmental Health Sciences [NIEHS] National Toxicology Program [NTP] U.S. Food and Drug Administration [FDA] Tox21 Assay Overview: Transforming growth factor beta (TGF-beta) superfamily consists of a large number of structurally related dimeric proteins that act as hormones or local mediators in regulating a wide range of biological functions. This superfamily includes TGF-betas themselves, the bone morphogenetic proteins (BMPs) and the activins. These ligands induce oligomerization of serine/threonine receptor kinases and phosphorylate the cytoplasmic signaling molecules of Smad protein family. CellSensor SBE-bla HEK 293T cell line (Life Technologies, Carlsbad, CA), responsive to TGF-beta was used to screen Tox21 10K compound library for identification of agonists/antagonists of the Smad signaling pathway. This cell line contains a beta-lactamase reporter gene under control of the Smad binding element (SBE) stably integrated into HEK 293T cells. Also cytotoxicity of the compounds was tested in parallel by measuring the cell viability using CellTiter-Glo assay system in the same wells.
Tox21 Assay Protocol Summary: SBE-bla HEK 293T cells were dispensed at 4,000/well in 5 uL of assay medium into black wall/clear-bottom 1536-well plates using a Multidrop Combi (ThermoFisher Scientific, Waltham, MA) dispenser. After the assay plates were incubated at 37 C and 5% CO2 for an overnight, 23 nL of compounds dissolved in DMSO, positive controls or DMSO only was transferred to the assay plate by a Pintool station (Kalypsys, San Diego, CA). Compound transfer was followed by the addition of 1 uL of 0.25 ng/mL TGF-beta1 or assay buffer using two separate tips of Flying Reagent Dispenser (FRD, Aurora Discovery, San Diego, CA). The assay plates were incubated at 37 C and 5% CO2 for 5 hr. One uL of LiveBLAzer B/G FRET substrate (Life Technologies) was added using a Flying Reagent Dispenser (FRD, Aurora Discovery, San Diego, CA) and the plates were incubated at room temperature for 2 hr. Fluorescence intensity (405 nm excitation, 460 nm and 530 nm emissions) was measured using an Envision plate reader (PerkinElmer, Shelton, CT). For cytotoxicity read, 4 uL of CellTiter-Glo reagent (Promega Corporation, Madison, WI) was added to each well of the assay plates using FRD. After 30 min incubation at room temperature, the luminescence intensity was measured using ViewLux plate reader (PerkinElmer).
% is scaled to controls: 0 for no effect and ±100 for the full control effect.

Row | Compound | viability change, negative = cytotoxic
1 | Nc1ccc([N+](=O)[O-])c(N)c1 | -5.33% (inactive)
2 | NNc1nnc(NN)c2ccccc12 | -0.112% [at 35.3 µM] (inactive)
3 | O=P(O)(O)OP(=O)(O)O | 0.357% (inactive)
4 | CN1CCN(CC(=O)N2c3ccccc3C(=O)Nc3cccnc32)CC1 | -11.9% [at 6.97 µM] (inactive)
5 | CC(C)CC(=O)O | 1.57% (inactive)
6 | CC(=O)Nc1ccc(S(=O)(=O)Nc2ccc([N+](=O)[O-])cc2)cc1 | -5.43% [at 35.3 µM] (inactive)
7 | CC(CO)c1ccccc1 (stereo not given) | -0.506% (inactive)
8 | OC[C@H](Cc1cccc(O)c1)[C@H](CO)Cc1cccc(O)c1 | 2.31% (inactive)
9 | CNC(=O)[C@H]1O[C@@H](n2cnc3c(NCc4cc(Cl)ccc4OCc4cc(C)no4)ncnc32)[C@H](O)[C@@H]1N | 7.18% (inactive)
10 | CNS(=O)(=O)CCc1ccc2[nH]cc(C3CCN(C)CC3)c2c1 | -0.0931% [at 35.3 µM] (inactive)
11 | CC1COc2ccccc2N1 (stereo not given) | -0.327% (inactive)
12 | COc1cc(N)ccc1C | -4.52% (inactive)
13 | CC(=O)Nc1ccc(S(=O)(=O)Cl)cc1 | 9.18% (inactive)
14 | CCCCCCCCC(=O)Cl | 2.09% (inactive)
15 | CCOCCOC(=O)/C=C/c1ccc(OC)cc1 | -5.68% [at 35.3 µM] (inactive)
16 | Cc1cccc(C)c1OCC(C)N (stereo not given) | -8.08% [at 35.3 µM] (inactive)
17 | COC(=O)C1CC(=O)C(C(=O)OC)CC1=O (stereo not given) | -4.8% [at 6.97 µM] (inactive)
18 | CCCCCCCCC1CCC(=O)O1 (stereo not given) | 5% (inactive)
19 | CN1C(C)(C)CCCC1(C)C | -4.45% [at 35.3 µM] (inactive)
20 | CC(C)NCC(O)COc1cccc2[nH]ccc12 (stereo not given) | 0.41% [at 35.3 µM] (inactive)

Row | Compound | viability change, negative = cytotoxic
21 | Nc1cccc(O)c1 | -11.3% (inactive)
22 | CN(C)CCOCCO | 4.97% (inactive)
23 | C=C(C)C1CCC(C)(O)CC1 (stereo not given) | 1.24% (inactive)
24 | On1nnc2ccccc21 | 2.98% (inactive)
25 | Cc1ccccc1C(=O)Nc1ccc(C(=O)N2CCCC(N(C)C)c3ccccc32)cc1 (stereo not given) | 11.4% [at 35.3 µM] (inactive)
26 | BrCCCCCBr | -0.619% (inactive)
27 | CCOC(=O)c1ncn2c1CN(C)C(=O)c1cc(F)ccc1-2 | 3.73% [at 35.3 µM] (inactive)
28 | CCO[Si](CCCS)(OCC)OCC | -4.28% (inactive)
29 | C=C(C)C(=O)OCCNC(C)(C)C | 1.58% (inactive)
30 | Oc1ccccc1-c1nnco1 | 10.1% [at 35.3 µM] (inactive)
31 | CCCC(=O)C(C)=O | -2.89% (inactive)
32 | CCCCNC1CC(C)(C)NC(C)(C)C1 | -0.975% (inactive)
33 | CCCCCCOc1ccccc1C(N)=O | 5.93% [at 35.3 µM] (inactive)
34 | Cc1[nH]cnc1-c1ccc(Cl)cc1 | -22.1% [at 35.3 µM] (inactive)
35 | CC(C)CC(C)CC(C)CC(C)COC(=O)c1ccccc1C(=O)OCC(C)CC(C)CC(C)CC(C)C (stereo not given) | 3.1% (inactive)
36 | O=C(CCN1CCN(CCO)CC1)N1c2ccccc2Sc2ccc(C(F)(F)F)cc21 | -0.206% [at 35.3 µM] (inactive)
37 | CCC(C)NC(N)=O (stereo not given) | 17.6% (inactive)
38 | C#CC(C)N(C)C(=O)Nc1ccc(Cl)cc1 (stereo not given) | -0.0848% (inactive)
39 | CCc1ccc(C=O)cc1 | 0.587% (inactive)
40 | CC(S)C(=O)NCC(=O)O (stereo not given) | 4.66% [at 35.3 µM] (inactive)

Source: PubChem BioAssay (Tox21)
